# Screening data from PubChem.
# ATXN2 expr inh: Primary qHTS for Inhibitors of ATXN expression; HEK-293 ATXN2-luciferase reporter, luminescence, 24 h; Potency, µM (doses to about 57 µM), inactives show top-dose activity change, negative = inhibition, most hits filed as inhibitors; 360,000 compounds, 0.72% hits; AID 1745845, 2022; also: % is scaled to controls: 0 for no effect and ±100 for the full control effect; nearly all actives have a fitted effect of over 55% in size
#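 ATXN2-luciferase reporter cells (luciferase flanked by upstream and downstream ATXN2 gene portions) were treated 24 h at 37 °C with compounds at up to 57 uM. SteadyGlo luminescence gave expression; GF-AFC fluorescence gave viability.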
# DT40 TDP1 no CPT: qHTS for Inhibitors of human tyrosyl-DNA phosphodiesterase 1 (TDP1): qHTS in cells in absence of CPT. Potency, µM (doses to about 46.2 µM), inactives show at the top dose activity change, negative = growth inhibition, actives largely listed as inhibitors. DT40 Tdp1-/- hTDP1 cells, no CPT, ATP luminescence, 48 h. 420,000 compounds, 15% hits; also: % is scaled to controls: 0 for no effect and ±100 for the full control effect; nearly all actives have a fitted effect of over 55% in size
#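 Stably hTDP1-transfected Tdp1-null chicken DT40 cells were treated with library compounds minus camptothecin and grown for at least 48 hr at 37 °C, after which cellular ATP was quantified by luminescence.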
# ATXN viability: Viability Counterscreen for Primary qHTS for Inhibitors of ATXN expression; S2 cells (HEK-293 line with an ATXN2-luciferase reporter) viability, CellTiter-Fluor protease fluorescence, 24 h; Potency, µM (titrated, usually from 56.7 µM), actives largely listed as cytotoxic; 400,000 compounds, 0.49% hits; AID 651635, 2014; also: nearly all actives have a fitted effect of over 40% in size
# TGFb inhibitor: qHTS for Inhibitors of TGF-b. AID 588855, 2011. 410,000 compounds, 1.2% hits. Potency, µM (titrated, usually from 46.1 µM), for inactives: at the top dose activity, negative = inhibition, hits mostly inhibitors. HepG2 CAGA-GFP TGF-b/SMAD3 reporter, GFP fluorescence, 18 h; TGF-beta stimulated, 500 pg/mL final; also: % is scaled to controls: 0 for no effect and ±100 for the full control effect; nearly all actives have a fitted effect of over 65% in size
#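 Cell-based qHTS in HEPG2 carrying a CAGA-GFP Smad reporter; compounds added before 500 pg/mL final TGF-beta, 18 h incubation at 37 degrees C, GFP fluorescence quantified per cell by imaging cytometry.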
# HepG2 viability: qHTS for Inhibitors of TGF-b: Cytotox Counterscreen; HepG2 CAGA-GFP viability, ATP luminescence, 18 h; Potency, µM (highest dose often 46.1 µM), without a hit: top-dose activity change, negative = cytotoxicity, most hits filed as cytotoxic; 410,000 compounds, 0.76% hits; AID 588856, 2011
#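 HepG2 CAGA-GFP cells (1000/well, DMEM with 1% FBS) received compound, then TGF-beta at 500 pg/mL final, and were incubated 18 hours at 37 degrees C. Viability was read by CellTiter-Glo luminescence. Media-only wells were set as complete cell-killing and DMSO as no toxicity.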
# DT40 TDP1 CPT: qHTS for Inhibitors of human tyrosyl-DNA phosphodiesterase 1 (TDP1): qHTS in cells in presence of CPT | Potency, µM (titrated, usually from 46.2 µM), inactives show at the highest dose activity change, negative = growth inhibition, usual class: inhibitors | AID 686979, 2013 | chicken DT40 Tdp1-/-;hTDP1 cells + 20 nM CPT, ATP luminescence, 48 h | 420,000 compounds, 12% hits; also: % is scaled to controls: 0 for no effect and ±100 for the full control effect; nearly all actives have a fitted effect of over 55% in size
#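 Chicken DT40 Tdp1-/- cells stably complemented with human TDP1 were seeded at 400 cells/well in medium containing 20 nM camptothecin, exposed to pin-transferred compounds, and grown at 37 °C for at least 48 hr. Viability was read as ATP luminescence.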
# Numbers without * were called inactive; i = inactive; ? = inconclusive; / = not tested or not shown; [ ] = remark or other dose. Sampled rows, rich in hits. Any-hit rate of the full collection: about 17%. Calls follow the shape of the dose curve; as a rule, active = well fitted curve in the direction sought with a large enough effect; inconclusive = small, poorly fitted or top-dose-only effect, or another doubt; inactive = no such curve, though single readings can be large; an effect the other way counts as inactive or inconclusive. Potency is read from the fitted curve at half-maximal effect.
SMILES,ATXN2 expr inh,DT40 TDP1 no CPT,ATXN viability,TGFb inhibitor,HepG2 viability,DT40 TDP1 CPT
CCCCOC(=O)c1ccc(OC(=O)c2sc3ncn(Cc4ccccc4Cl)c(=O)c3c2C)cc1,6.9%,-26.4%,i,-14.8%,-0.1%,0.2%
COc1cccc(CNC(=O)CCc2c(C)nc3c4c(C)cc(C)nc4nn3c2C)c1,/,23.1µM*,/,/,-8.0%,?
CCOC(=O)c1c(NC(=O)C2COc3ccccc3O2)sc2c1CCN(Cc1ccccc1)C2 (stereo unspecified),7.2%,-11.9%,i,-4.1%,-12.0%,23.1µM*
CCOC(=O)c1cnc2ccc(C)cc2c1Nc1ccc(OCc2ccccc2Cl)cc1,-32.4%,23.1µM*,?,-23.5%,-24.4%,?
Cc1c(C(=O)NCc2ccccc2C(F)(F)F)sc(=O)n1Cc1ccc(F)cc1,-23.0%,?,i,-19.2%,-18.8%,20.6µM*
CC(=O)c1ccc(OCC(=O)Nc2cccc(S(=O)(=O)N3CCCC3)c2)cc1,-7.1%,9.2µM*,i,-6.0%,-5.7%,8.2µM*
NC(Cc1ccc(C(F)(F)F)cc1)c1csc(Nc2ccc(C(=O)NCCCO)cn2)n1 (stereo unspecified),?,16.4µM*,?,?,-90.9%,?
CCCn1c(=O)c2sccc2n2c(CCCC(=O)NCCc3ccc(Cl)cc3)nnc12,/,20.6µM*,/,?,-26.7%,?
CCc1nnc(NC(=O)C(C)N2C(=O)C3C4C=CC(C4)C3C2=O)s1 (stereo unspecified),-33.5%,4.3%,i,-3.0%,12.4%,-0.7%
COC(=O)c1ccc(CN(c2ccc(C(=O)O)c(O)c2)S(=O)(=O)c2ccc(Cl)c([N+](=O)[O-])c2)cc1,?,16.4µM*,i,?,-16.7%,16.4µM*
Cn1c(=O)c(=O)n(C)c2cc(S(=O)(=O)NCCOc3ccccc3)ccc21,-10.9%,-9.4%,i,12.9%,-7.0%,-7.6%
Cc1cc(-n2c(C)cc(C(=O)CSc3ccccn3)c2C)no1,32.2%,?,i,-0.5%,-9.7%,?
O=C(c1nnsc1S(=O)(=O)c1ccc(Cl)cc1)N1CCOCC1,?,2.91µM*,/,?,12.6µM*,2.31µM*
Cc1n[nH]c(C)c1C(=O)CC1(O)C(=O)N(Cc2ccccc2)c2ccc(Br)cc21 (stereo unspecified),5.8%,?,?,-0.5%,0.9%,?
COc1ccc(-n2c(C)cc(/C=C3\C(=N)N4N=C(CC(=O)N5CCOCC5)SC4=NC3=O)c2C)c(OC)c1,/,?,?,38.1%,0.1%,?
COc1ccccc1CC(=O)Nc1cc(S(=O)(=O)N2CCOCC2)ccc1N1CCOCC1,4.1%,-4.2%,i,9.3%,-0.7%,-21.5%
OC(c1ccccc1)(c1nc(-c2cc(F)cc(F)c2)cs1)C(F)(F)F (stereo unspecified),?,?,/,?,-106.4%,?
Oc1ccc(C=NNC(=S)Nc2cccnc2)nc1,?,20.6µM*,?,?,-36.3%,16.4µM*
O=C1OC(c2ccccc2)c2ccc3ccccc3c21 (stereo unspecified),-14.2%,-6.4%,i,0.9%,-6.2%,?
N#Cc1ccc(CN2CCC3(CC2)CCN(C(=O)c2ccco2)CC3)cc1,/,?,/,/,/,1.1%
COc1ccc(S(=O)(=O)Nc2cccc(-c3ccc4nncn4n3)c2)cc1,-16.6%,2.59µM*,?,-10.6%,1.3%,3.66µM*
CCNC(=O)c1cnc2sc(N3CCCCCC3)nn2c1=O,/,-12.0%,/,3.2%,14.3%,-0.7%
O=S(=O)(N/N=C\c1ccc(-c2ccccc2Cl)o1)c1ccccc1,-28.2%,11.2µM*,i,-1.2%,-38.7%,11.2µM*
COc1cc(OC)c(NC(=O)c2ccccc2F)cc1Cl,/,-20.9%,i,1.0%,-11.9%,-11.2%
CC(C(=O)Nc1ccc2[nH]c(=O)[nH]c2c1)N1CCN(Cc2ccc3c(c2)OCO3)CC1 (stereo unspecified),/,-17.4%,i,-19.7%,-7.3%,-11.6%
SMILES,ATXN2 expr inh,DT40 TDP1 no CPT,ATXN viability,TGFb inhibitor,HepG2 viability,DT40 TDP1 CPT
Cc1ccc(C2c3[nH]c4ccccc4c3C[C@H]3C(=O)N(c4ccccc4C(=O)N4CCC(C(=O)O)CC4)C(=O)N23)cc1 (stereo partly specified),7.6%,-6.8%,i,3.5%,7.3%,1.6%
CCC(c1nnnn1CCOC)N(Cc1cc2c(C)cc(C)cc2[nH]c1=O)CC1CCCO1 (stereo unspecified),-14.1%,?,i,-12.5%,-7.8%,?
CC(=O)NC(C)c1cc(Cl)c2cccnc2c1O (stereo unspecified),7.94µM*,/,6.31µM*,7.08µM*,8.91µM*,/
COc1ccc(N(C(=O)c2ccccc2F)S(=O)(=O)c2ccc3c(c2)n(C)c(=O)n3C)cc1,8.2%,-3.6%,i,12.0%,6.9%,11.2%
COc1ccc(C(=O)N2CCN(c3ccc(C)cc3)CC2)cc1OC,-24.3%,?,i,-7.2%,-47.1%,?
CCOC(=O)C1CCCN(Cc2nc(N)nc(Nc3ccc(OC)cc3)n2)C1 (stereo unspecified),-13.2%,?,i,-17.4%,-39.0%,29.1µM*
Cc1cc(/C=N/NC(=O)C(O)(c2ccccc2)c2ccccc2)c(C)n1-c1ccccc1,/,?,i,-1.7%,40.4%,?
CCOC(=O)c1cc(-c2ccccc2)n(CCCC(=O)Nc2ccc(C)c(Cl)c2)c1C,/,23.1µM*,/,11.2µM*,-28.2%,?
COc1ccc(S(=O)(=O)Nc2ccc(-c3ccc4nncn4n3)cc2)c(OC)c1,-3.8%,10.3µM*,i,-21.8%,-45.4%,9.2µM*
CN1CCN(c2ncc3nc(-c4cn(C)c5ccccc45)c(=O)n(C)c3n2)CC1,/,23.1µM*,/,/,/,23.1µM*
CCn1c(SCC(=O)Nc2sccc2C(N)=O)nnc1C1CC1,10.6%,0.3%,i,-10.5%,-6.3%,0.6%
